From PubChem BioAssay
The source made the active and inactive calls.

Tests used:
[1] = test system: Plasmodium falciparum Sir2 (PF13_0152, Sir2A); assay: pfSir2 binders on small-molecule microarrays, primary screen, biochemical, small-molecule microarray, 635 nm fluorescence (AID 1098); details: small-molecule microarray binding, fluorescence 635 nm; higher = more signal;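 note: score merges spot fluorescence intensity with its signal-to-noise ratio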
[2] = small-molecule microarray binders of probe aDKK1, primary screen, biochemical, biotinylated probe, 635/667 nm fluorescence (AID 1099); details: higher = more signal;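 note: score merges 667nm spot fluorescence with signal to noise across triplicate slides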
[3] = small-molecule microarray binders of probe aCHRDL2, primary screen, biochemical, biotinylated probe, 635/667 nm fluorescence (AID 1100); details: higher = more signal
[4] = splicing luciferase reporter signal modulators, primary screen, spliceosome inhibition project, cell-based, HEK293, splice +/- reporter (AID 1101); details: luminescence, 24 h, higher = more signal, called active from +8 up or from −8 down;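 note: HEK293 cells carrying a splicing-competent luciferase reporter gene; test concentration not given here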
[5] = molecular target: Fibroblast growth factor 10 (Homo sapiens) (UniProt O15520); assay: FGF10 binders on small-molecule microarrays, primary screen, biochemical, small-molecule microarray, 635 nm fluorescence (AID 1102); details: FGF10 binding, fluorescence 635 nm, higher = more signal
[6] = test system: glycogen synthase kinase-3 (GSK3A per assay name; protocol says GSK3B); assay: GSK3 binders on small-molecule microarrays, primary screen, biochemical, small-molecule microarray, 635 nm fluorescence, GSK3A (AID 1103); details: small-molecule microarray binding, fluorescence 635 nm; higher = more signal; note: the record names both GSK3A and GSK3B
[7] = molecular target: Epidermal growth factor receptor (Homo sapiens) (UniProt P00533); assay: EGFR binders on small-molecule microarrays, primary screen, biochemical, small-molecule microarray, 635 nm fluorescence (AID 1104); details: EGFR binding, higher = more signal;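 note: score merges 667 nm emission intensity with spot signal to noise over triplicate slides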
[8] = molecular target: Follistatin-related protein 3 (Homo sapiens) (UniProt O95633); assay: FSTL3 binders on small-molecule microarrays, primary screen, biochemical, small-molecule microarray, 635 nm fluorescence (AID 1105); details: FSTL3 binding, higher = more signal;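 note: score merges emission near 667 nm and signal to noise per printed spot across three slides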
[9] = molecular target: Dickkopf-related protein 1 (Homo sapiens) (UniProt O94907); assay: DKK1 binders on small-molecule microarrays, primary screen, biochemical, small-molecule microarray, 635 nm fluorescence scan (AID 1106); details: DKK1 binding, higher = more signal;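 note: score merges emission near 667 nm with signal to noise over three replicate slides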
[10] = test system: Inhibin beta A chain (activin A); assay: INHBA (activin A) binders on microarrays, primary screen, biochemical, small-molecule microarray, 635 nm fluorescence scan (AID 1107); details: small-molecule microarray binding, higher = more signal;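 note: mouse activin A protein probed at 4.33 µg/mL on printed slides; score merges bound-protein fluorescence near 667 nm with spot signal-to-noise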
[11] = test system: Human papillomavirus type 1a protein E7 (residues 44-93); assay: HPV1a E7 fragment binders on microarrays, primary screen, biochemical, small-molecule microarray, residues 44-93, 635 nm fluorescence (AID 1108); details: small-molecule microarray binding, fluorescence 635 nm; higher = more signal;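 note: E7 fragment applied at 1 µg/mL in TBST for 1 h at 4 C; score combines spot fluorescence with its signal to noise ratio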
[12] = modulators of HCV replicon luciferase signal, primary screen, HCV replication inhibitor project, Huh7 cells, luciferase reporter (AID 1109); details: 48 h, higher = more signal;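 note: huh7 hepatoma cells harbouring a luciferase neomycin HCV replicon reporter; luciferase luminescence as measure of HCV replicon replication; test concentration not given here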
[13] = molecular target: Left-right determination factor 2 (Homo sapiens) (UniProt O00292); assay: LEFTY2 binders on small-molecule microarrays, primary screen, biochemical, small-molecule microarray, 635 nm fluorescence scan (AID 1110); details: LEFTY2 binding, higher = more signal
[14] = molecular target: Calmodulin-1 (Homo sapiens) (UniProt P0DP23); assay: CALM1 binders on microarrays, EGTA buffer, profiling panel, biochemical, small-molecule microarray, Cy5-labelled CALM1 (AID 1111); details: Cy5-CALM1 binding fluorescence, higher = more signal;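 note: labelled calmodulin applied in Tris saline Tween buffer holding calcium plus EGTA and DTT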
[15] = molecular target: Calmodulin-1 (Homo sapiens) (UniProt P0DP23); assay: calcium-bound CALM1 binders on microarrays, profiling panel, artefact control for SMM control-protein annotation, biochemical, small-molecule microarray, Cy5-labelled CALM1, plus calcium (AID 1112); details: Cy5-CALM1 binding fluorescence, higher = more signal;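 note: score merges spot fluorescence with signal to noise from triplicate slides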
[16] = small-molecule microarray binders of probe aWnt5a, primary screen, biochemical, biotinylated probe, 635/667 nm fluorescence (AID 1113); details: higher = more signal;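 note: score merges 667 nm fluorescence intensity with signal-to-noise per printed feature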
[17] = small-molecule microarray binders of probe aShh, primary screen, biochemical, biotinylated probe, 635/667 nm fluorescence (AID 1114); details: higher = more signal;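 note: probe is biotin-labelled aShh protein from a stem cell growth factor screen; measures binding of labelled protein to compounds printed on the slide; score merges feature fluorescence at 667 nm with signal-to-noise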
[18] = small-molecule microarray binders of probe aNog, primary screen, biochemical, biotinylated probe, 635/667 nm fluorescence (AID 1115); details: higher = more signal;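 note: probe is biotinylated aNog protein used at 0.15 µg/mL for 1 h at 4 C; z-score combines 667 nm fluorescence of each spot with its signal to noise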
[19] = molecular target: Torsin-1A-interacting protein 1 (Homo sapiens) (UniProt Q5JTV8); assay: LAP1 binders from COS7 cell lysate, primary screen, small-molecule microarray, 635/667 nm fluorescence (AID 1116); details: COS7-hLAP1 lysate binding, 635 nm fluorescence, higher = more signal
[20] = molecular target: Alpha-bungarotoxin (Bungarus multicinctus) (UniProt P60615); assay: alpha-bungarotoxin binders on microarray, profiling panel, artefact control for SMM control protein annotation, biochemical, small-molecule microarray, Alexa647 label, 635/667 nm fluorescence (AID 1117); details: alpha-BTX-A647 binding fluorescence, higher = more signal
Chain of Alpha-bungarotoxin (Bungarus multicinctus) (P60615 whole entry, looked up): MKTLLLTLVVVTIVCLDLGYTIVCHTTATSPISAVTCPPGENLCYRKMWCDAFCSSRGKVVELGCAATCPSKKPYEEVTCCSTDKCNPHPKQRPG

Chain of Left-right determination factor 2 (Homo sapiens) (O00292 whole entry, looked up): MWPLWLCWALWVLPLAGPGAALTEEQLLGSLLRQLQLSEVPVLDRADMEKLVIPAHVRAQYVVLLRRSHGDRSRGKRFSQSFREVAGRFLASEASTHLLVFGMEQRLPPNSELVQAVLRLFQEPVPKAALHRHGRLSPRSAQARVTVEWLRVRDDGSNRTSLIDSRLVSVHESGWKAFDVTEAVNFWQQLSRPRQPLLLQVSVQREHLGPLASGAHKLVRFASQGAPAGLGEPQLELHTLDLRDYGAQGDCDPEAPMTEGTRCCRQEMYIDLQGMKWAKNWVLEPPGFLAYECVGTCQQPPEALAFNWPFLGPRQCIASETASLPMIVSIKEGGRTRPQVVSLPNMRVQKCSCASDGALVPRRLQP
Chain of Dickkopf-related protein 1 (Homo sapiens) (O94907 whole entry, looked up): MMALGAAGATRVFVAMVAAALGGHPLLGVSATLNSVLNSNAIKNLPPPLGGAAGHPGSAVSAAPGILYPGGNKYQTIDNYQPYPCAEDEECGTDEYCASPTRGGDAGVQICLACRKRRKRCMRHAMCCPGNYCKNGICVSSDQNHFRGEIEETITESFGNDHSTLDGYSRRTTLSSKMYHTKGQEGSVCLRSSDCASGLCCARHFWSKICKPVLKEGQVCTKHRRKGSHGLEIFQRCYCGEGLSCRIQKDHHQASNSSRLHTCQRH
Chain of Follistatin-related protein 3 (Homo sapiens) (O95633 whole entry, looked up): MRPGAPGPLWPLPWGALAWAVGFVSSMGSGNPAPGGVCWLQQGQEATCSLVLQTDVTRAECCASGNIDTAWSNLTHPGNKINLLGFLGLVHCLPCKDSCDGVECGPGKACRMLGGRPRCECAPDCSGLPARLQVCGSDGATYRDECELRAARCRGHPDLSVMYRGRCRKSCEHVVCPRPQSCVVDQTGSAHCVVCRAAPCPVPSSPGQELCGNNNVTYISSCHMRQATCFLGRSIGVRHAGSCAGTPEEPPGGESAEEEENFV
Chain of Torsin-1A-interacting protein 1 (Homo sapiens) (Q5JTV8 whole entry, looked up): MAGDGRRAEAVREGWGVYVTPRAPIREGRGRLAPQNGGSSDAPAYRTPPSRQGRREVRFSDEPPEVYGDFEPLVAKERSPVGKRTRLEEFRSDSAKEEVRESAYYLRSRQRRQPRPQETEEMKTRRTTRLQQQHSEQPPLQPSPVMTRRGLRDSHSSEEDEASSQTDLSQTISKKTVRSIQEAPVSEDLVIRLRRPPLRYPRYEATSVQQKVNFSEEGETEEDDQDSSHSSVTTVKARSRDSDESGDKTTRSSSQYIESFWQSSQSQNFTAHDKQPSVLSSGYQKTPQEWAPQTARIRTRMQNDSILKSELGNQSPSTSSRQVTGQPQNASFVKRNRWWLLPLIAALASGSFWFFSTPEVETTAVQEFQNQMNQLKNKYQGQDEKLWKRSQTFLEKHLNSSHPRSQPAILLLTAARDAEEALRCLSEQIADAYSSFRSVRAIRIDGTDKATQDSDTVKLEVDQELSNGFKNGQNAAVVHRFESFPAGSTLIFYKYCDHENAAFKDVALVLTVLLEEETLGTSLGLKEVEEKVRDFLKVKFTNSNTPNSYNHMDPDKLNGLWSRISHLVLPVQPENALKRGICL
Chain of Fibroblast growth factor 10 (Homo sapiens) (O15520 whole entry, looked up): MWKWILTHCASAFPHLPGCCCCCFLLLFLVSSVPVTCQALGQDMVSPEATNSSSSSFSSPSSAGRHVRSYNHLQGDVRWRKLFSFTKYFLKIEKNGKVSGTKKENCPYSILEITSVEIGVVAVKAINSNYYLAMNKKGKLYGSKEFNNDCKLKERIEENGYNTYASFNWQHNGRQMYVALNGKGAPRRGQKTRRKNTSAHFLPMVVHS
Chain of Epidermal growth factor receptor (Homo sapiens) (P00533 whole entry, looked up): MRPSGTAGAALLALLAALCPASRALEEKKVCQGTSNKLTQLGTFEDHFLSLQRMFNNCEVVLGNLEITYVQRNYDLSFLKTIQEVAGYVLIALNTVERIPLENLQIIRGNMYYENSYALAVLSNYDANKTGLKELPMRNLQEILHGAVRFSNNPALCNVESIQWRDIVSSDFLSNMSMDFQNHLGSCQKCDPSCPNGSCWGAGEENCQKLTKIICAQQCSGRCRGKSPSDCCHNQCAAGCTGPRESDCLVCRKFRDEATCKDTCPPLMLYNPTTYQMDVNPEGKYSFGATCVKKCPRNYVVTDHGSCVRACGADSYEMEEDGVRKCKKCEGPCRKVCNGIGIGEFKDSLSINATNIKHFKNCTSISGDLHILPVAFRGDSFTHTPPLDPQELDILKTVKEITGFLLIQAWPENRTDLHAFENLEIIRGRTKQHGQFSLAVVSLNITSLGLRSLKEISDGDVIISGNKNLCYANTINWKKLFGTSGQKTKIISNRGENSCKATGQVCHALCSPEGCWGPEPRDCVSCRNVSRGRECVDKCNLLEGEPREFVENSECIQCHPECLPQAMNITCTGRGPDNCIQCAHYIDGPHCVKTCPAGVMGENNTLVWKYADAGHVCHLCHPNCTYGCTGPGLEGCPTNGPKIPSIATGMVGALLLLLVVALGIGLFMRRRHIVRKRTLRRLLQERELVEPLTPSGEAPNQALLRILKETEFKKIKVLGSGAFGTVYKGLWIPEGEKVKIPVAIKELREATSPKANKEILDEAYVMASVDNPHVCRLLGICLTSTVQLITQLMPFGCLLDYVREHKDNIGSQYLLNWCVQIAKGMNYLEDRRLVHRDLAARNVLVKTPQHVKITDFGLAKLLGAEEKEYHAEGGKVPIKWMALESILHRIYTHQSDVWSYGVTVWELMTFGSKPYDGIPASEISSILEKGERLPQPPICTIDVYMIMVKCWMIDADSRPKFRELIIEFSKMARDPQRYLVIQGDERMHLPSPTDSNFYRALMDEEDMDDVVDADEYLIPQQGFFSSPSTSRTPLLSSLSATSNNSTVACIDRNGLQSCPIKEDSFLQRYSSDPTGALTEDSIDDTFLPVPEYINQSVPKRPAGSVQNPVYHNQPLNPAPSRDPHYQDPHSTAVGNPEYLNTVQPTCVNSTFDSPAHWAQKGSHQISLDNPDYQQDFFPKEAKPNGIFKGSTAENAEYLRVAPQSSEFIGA

| Structure (SMILES) | composite z-score [1] | composite z-score [2] | composite z-score [3] | z-score [4] | composite z-score [5] | composite z-score [6] | composite z-score [7] | composite z-score [8] | composite z-score [9] | composite z-score [10] | composite z-score [11] | z-score [12] | composite z-score [13] | composite z-score [14] | composite z-score [15] | composite z-score [16] | composite z-score [17] | composite z-score [18] | composite z-score [19] | composite z-score [20] |
| --- | --- | --- | --- | --- | --- | --- | --- | --- | --- | --- | --- | --- | --- | --- | --- | --- | --- | --- | --- | --- |
| CO[C@@H]1COC(=O)[C@@H]2CCCN2C(=O)[C@@H](C)COC(=O)CC=C[C@H]1C | 0.13 | -0.552 | -0.522 | -0.203 (inactive) | 0.959 | 1.28 | 0.598 | 0.993 | 1.12 | -0.282 | 1.04 | -0.913 | 0.861 | -0.149 | -0.439 | -0.147 | 0.284 | 0.0453 | 0.378 | 0.234 |
| Cn1c(=O)n2n(c1=O)[C@H]1[C@H](O)[C@@H]3O[C@@H]3C(=O)[C@H]1CC2 | 0.269 | -0.0838 | -0.512 | -0.515 (inactive) | 0.946 | 0.778 | 0.531 | 0.534 | 0.408 | 0.0134 | 0.625 | 0.101 | 0.486 | -0.144 | -0.502 | -0.104 | -0.0146 | -0.234 | 0.663 | -0.541 |
| CCOC(=O)NN=C1C[C@@H](O)[C@@H](O)[C@@H]2[C@@H]3C(=O)N(c4ccc(F)cc4F)C(=O)[C@@H]3CC[C@@H]12 | 0.468 | -0.132 | -0.364 | 0.428 (inactive) | 0.478 | 0.364 | 0.527 | 0.659 | 0.462 | 0.18 | 0.687 | 0.0324 | 0.292 | -0.167 | -0.205 | -0.0087 | -0.108 | -0.213 | 0.196 | -0.234 |
| CC(C)=CCCC(C)=CCON=C1C[C@@H](O)[C@@H](O)[C@@H]2[C@@H]3C(=O)N(C[C@@H]4CCCO4)C(=O)[C@@H]3CC[C@H]12 | 0.346 | -0.257 | -0.762 | 0.91 (inactive) | 1.37 | 1.25 | 1.29 | 1.39 | 1.46 | 1 | 1.11 | -0.0626 | 0.957 | 0.0209 | 0.228 | -0.0783 | 0.0952 | -0.278 | 0.986 | 1.15 |
| COC(=O)[C@@H]1CC[C@H](C)[C@@H](c2ccc(C)cc2)N1C(=O)c1ccc(C=NO[C@H](C)c2cn([C@H](CO)Cc3ccccc3)nn2)cc1 | 0.652 | 0.178 | 0.115 | -0.178 (inactive) | 0.694 | 0.835 | 0.551 | 1.05 | 0.81 | 0.135 | 0.671 | -2.17 | 0.776 | 3.17 | -0.139 | -0.124 | 0.191 | -0.0318 | 0.462 | 0.0997 |
| COCCNC(=O)OCC1CCCC2(CC(OC(=O)NCc3ccc4c(c3)OCO4)CC(CCC(=O)N[C@@H](C)C(=O)OC)O2)O1 (stereo not given in full) | 0.742 | -0.205 | -0.634 | 0.442 (inactive) | 0.696 | 0.953 | 0.696 | 1.31 | 0.518 | 0.0253 | 0.953 | -1.26 | 0.65 | 0.332 | -0.431 | -0.0819 | -0.0553 | -0.0645 | 0.376 | 0.804 |
| COc1ccc(COC(=O)NN=C2C[C@@H](O)[C@@H](O)[C@@H]3[C@@H]4C(=O)N(Cc5ccccc5)C(=O)[C@@H]4CC[C@H]23)cc1 | -0.515 | 0.743 | 1.39 | -0.262 (inactive) | -0.259 | -0.623 | -0.432 | -0.22 | -1.15 | 0.0152 | 1.36 | -0.632 | -0.475 | 0.0114 | -0.435 | -0.0758 | -0.206 | 0.194 | 0.589 | 0.469 |
| O=C1CCCC=C1C(CCc1ccccc1)OC(=O)c1ccc(Br)cc1 (stereo not given) | -0.258 | -0.0892 | -0.442 | -0.173 (inactive) | 0.146 | -0.61 | 0.362 | 0.283 | 0.422 | 0.608 | -2.1 | 1.15 | 0.572 | -1.11 | -0.622 | -0.124 | -0.147 | -0.348 | -0.108 | -0.334 |
| COc1cccc([C@H]2Oc3ccc(OC)cc3C(=NOC[C@@H](O)COCc3ccco3)[C@@H]2O)c1 | -0.12 | -0.644 | -0.798 | -0.469 (inactive) | -0.0458 | -0.754 | -1.44 | -1.3 | 0.13 | 1.29 | -0.593 | -1.04 | -0.159 | -2.33 | -2.08 | -0.278 | -0.372 | -0.539 | -0.889 | -0.799 |
| CC(CCN1CCCCc2nc(C)c(C)cc21)=NO[C@H](C)c1cn([C@H](CO)Cc2ccccc2)nn1 | 0.79 | -0.0963 | -0.65 | 0.339 (inactive) | 0.383 | -0.393 | 0.773 | 1.25 | 0.885 | 1.15 | 0.0596 | -1.13 | 0.708 | -0.418 | -0.763 | 0.103 | 0.163 | -0.208 | 0.488 | -0.276 |
| CCOC(=O)[C@H](Cc1ccccc1)NC(=O)CCC1CC(OC(=O)NCc2cccc3ccccc23)CC2(CCCC(COC(=O)NCC(c3ccccc3)c3ccccc3)O2)O1 (stereo not given in full) | 0.812 | 0.127 | -0.464 | -1.21 (inactive) | 0.684 | 0.588 | 0.356 | 0.501 | 0.37 | 0.0413 | 0.313 | -1.46 | 0.567 | -0.328 | -0.43 | -0.096 | -0.2 | -0.187 | 0.18 | -0.0602 |
